# Experimental data from PubChem BioAssay AID1212 (NMMLSC, 2008).
# Values without a mark were called inactive. Calls of active or inactive are those of the source.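 Rule for the calls: active = blocks over 60% of fluorescent estradiol binding at 10 µM; inactive = the rest.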
# Target: G-protein coupled estrogen receptor 1 (Homo sapiens) (UniProt Q99527)
# Test: GPR30 competitive binders vs fluorescent estrogen, primary screen, cell-based, Cos7 GPR30-GFP, flow cytometry, 10 µM (AID 1212)
# Conditions: fluorescent estrogen competition, at 10 µM; stronger effect = higher value
Structure (SMILES),inhibition,outcome
Cc1c(Cc2ccccc2)c(=O)n2c([nH]c3ccccc32)c1C#N,8%,
COc1cc(C2CC(=O)Nc3c2ccc2ccccc32)cc(Cl)c1O (configuration not stated),3%,
CC1(C)Cc2[nH]c3ccccc3c2C(C)(C)N1,,inactive
CC(C)C1CC(CCNCc2ccc3c(c2)OCO3)(c2ccccc2)CCO1 (configuration not stated),,inactive
Oc1ccc2c(c1)c1c3n2CCNC3CCC1 (configuration not stated),,inactive
N#Cc1c2c(c(=O)n3c1[nH]c1ccccc13)CCCC2,15%,
COc1cc2c(cc1OC)CC(C)(C)N(Cc1ccco1)C2,5%,
CC1(C)C=C(c2ccc(O)cc2)CC(C)(C)N1,,inactive
O=C(O)COc1cc2oc(=O)c3c(c2cc1Cl)CCCC3,,inactive
COC(=O)c1ccc2c(c1)C1C=CCC1C(c1cccc([N+](=O)[O-])c1)N2 (configuration not stated),16%,
CCOc1cc2c(c([N+](=O)[O-])c1)NC(c1ccc(Cl)cc1)C1CC=CC21 (configuration not stated),,inactive
COC(=O)c1ccc(OCc2c(C)noc2C)cc1,61% (active),
